HT1080-NT tox – kills 2HG-producing HT-1080-NT fibrosarcoma cells; AID 686970; HT-1080-NT fibrosarcoma viability, CellTiter-Glo ATP luminescence, 48 h; 1.6% of 360,000 active; Potency, µM (top dose mostly 46.1 µM), without a hit: top-dose activity, negative = less viability, hits mostly cytotoxic;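 also: NT is the 2HG producing partner of a matched IDH1 knockdown line; 0% = DMSO-treated cells and -100% = media-only wells without cells; nearly all actives have a fitted effect of over 55% in size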
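Fibrosarcoma NT cells, 750 per well in 5% FBS RPMI, were exposed to compound for 48 hours. Viability: CellTiter-Glo luminescence.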
KB-V1 MDR tox – KB-V1 MDR subline cytotoxicity; KB-V1 MDR cells viability, CellTiter-Glo, 72 h; Potency, µM (series often up to 46.1 µM), actives largely listed as cytotoxic; 3.4% of 400,000 active; also: % is scaled to controls: 0 for no effect and ±100 for the full control effect; nearly all actives have a fitted effect of over 60% in size
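Compound-treated KB-V1 multidrug-resistant cells, 72 h, 37 degrees C; viability by CellTiter-Glo. Fitted qHTS curves give the values.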
HT1080 IDH1KD tx – HT-1080 IDH1 knockdown cell toxicity (counter line); HT-1080 IDH1 knockdown viability, ATP luminescence, 48 h; Potency, µM (titrated, usually from 46.1 µM), for inactives: at the highest dose activity, negative = toxicity, actives largely listed as cytotoxic; 2% of 360,000 active; AID 686971;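 also: 0% = DMSO wells and -100% = cell-free medium wells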
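HT-1080-IDH1KD cells (IDH1 knocked down), 750/well in RPMI with 5% FBS, treated with compound 48 h at 37 degrees C. Viability by CellTiter-Glo luminescence, normalised to DMSO and no-cell wells; concentration-response curves classed.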
KB-3-1 tox – KB-3-1 parental cell cytotoxicity; KB-3-1 viability, CellTiter-Glo ATP luminescence, 72 h; Potency, µM (doses to about 46.1 µM), most hits filed as cytotoxic; 1.4% of 400,000 active; AID 1347075; also: % is scaled to controls: 0 for no effect and ±100 for the full control effect; nearly all actives have a fitted effect of over 60% in size
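Multi-concentration cytotoxicity screen in KB-3-1 cells grown in DMEM lacking phenol red with 10% FBS. After 72 h at 37 °C with compound, ATP-dependent luminescence was recorded.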
MCF10A rerep – induces DNA re-replication in MCF 10a normal breast cells | MCF 10A DNA re-replication, Hoechst nuclear intensity, 48 h | Potency, µM (top dose mostly 46.1 µM), for the others: at the highest dose activity, positive = re-replication, hits mostly activators | 2.9% of 350,000 active | AID 624296; also: % of control where 0% means no effect; nearly all actives have a fitted effect of over 50% in size
SW480 rerep – inducers of DNA re-replication in SW480 colon cancer cells | Potency, µM (highest dose often 46.1 µM), for inactives: top-dose re-replication activation, actives largely listed as activators | SW480 DNA re-replication, Hoechst DNA content imaging, 48 h | 1.8% of 340,000 active; also: % of control where 0% means no effect; nearly all actives have a fitted effect of over 55% in size
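Hoechst fluorescence of nuclei (405 nm excitation, 500-530 nm emission) measured by plate-scanning imager after 48 hr compound exposure at 37 C; re-replication scored as increased number of nuclei with elevated intensity.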
Starred values were filed as active, the others as inactive; i = inactive; ? = inconclusive; nt = not tested or not shown; [ ] = dose if it differs, or a comment. An excerpt weighted towards active compounds, which were near 8% of everything screened. Calls follow the shape of the dose curve; as a rule, active = well fitted curve in the direction sought with a large enough effect; inconclusive = small, poorly fitted or top-dose-only effect, or another doubt; inactive = no such curve, though single readings can be large; an effect the other way counts as inactive or inconclusive. Potency is read from the fitted curve at half-maximal effect.

SMILES | HT1080-NT tox | KB-V1 MDR tox | HT1080 IDH1KD tx | KB-3-1 tox | MCF10A rerep | SW480 rerep
Cc1cc(Oc2ccc(Cl)cc2Cl)nc(C#N)n1 | -19% | nt | -26% | nt | nt | nt
COc1ccc(Cl)cc1NS(=O)(=O)c1c(C)nc2scc(C)n2c1=O | nt | i | nt | i | nt | nt
COc1ccc(-c2noc(-c3ccccc3C(=O)Nc3cccnc3)n2)cc1OC | -2% | i | 1% | i | 3% | -1%
CCCNC(=O)C1CC(=O)N(c2ccc(OCc3ccc(Cl)cc3)cc2)C1 (stereo not given) | -16% | ? | -4% | i | 4% | 1%
O=C(/C=C/c1cccs1)NNC(=O)c1cccc([N+](=O)[O-])c1 | -9% | i | -7% | i | 2% | -4%
COc1ccc(-n2cc(C#N)c(=O)n(Cc3ccc(F)cc3)c2=O)cc1 | ? | ? | ? | i | ? | 13µM*
COCCCn1[nH]c2c3c(ccc2c1=O)C(=O)c1ccccc1C3=O | ? | 15µM* | ? | ? | ? | ?
Cn1c(/C(C#N)=C/c2ccncc2)nc2ccccc21 | -1% | i | 3% | i | ? | 18µM*
COc1ccc(-c2oc3ncn4nc(Cc5ccccc5)nc4c3c2-c2ccc(OC)cc2)cc1 | 10% | 3.7µM* | 7% | i | 4% | 1%
CCOc1ccc(NC(=S)Nc2ccc3nsnc3c2)cc1 | -14% | i | -1% | i | ? | 21µM*
COc1cc(OC)c(/C=C/c2cc3ccccc3c[n+]2C)c(OC)c1 | nt | i | nt | 0.92µM* | nt | nt
CCCCCCC#Cc1cncc(C(=O)NNC(=O)Nc2cc(Cl)cc(Cl)c2)c1 | ? | ? | 21µM* | i | -32% | -50%
CC1(C)CC(=O)C2=C(C1)OC(N)=C(C#N)C21C(=O)N2CCCc3cccc1c32 (stereo not given) | 12% | i | 0% | i | 4% | -2%
CC(=O)c1cccc(-c2ccnc3c2CC(C(=O)NCc2ccc(N4CCN(C)CC4)cc2)O3)c1 (stereo not given) | -12% | i | -9% | i | nt | nt
Cc1ccc(S(=O)c2snnc2C)cc1 (stereo not given) | 10% | i | -2% | i | 2% | 4%
COc1ccc(O)c(/C=N/NC(=O)CCC(=O)Nc2ccc(C)cc2)c1 | -6% | i | -11% | i | 7% | ?
CCN(CC)c1ccc(/C=C2/SC(=O)N(C(C)C)C2=O)o1 | 13µM* | i | ? | ? | ? | 5.2µM*
COc1ccccc1N1CCN(C2CCCN(C(=O)CCc3cnn(C)c3)C2)CC1 (stereo not given) | 5% | i | 1% | i | 1% | -2%
CCn1c(C(=O)N2CCCC(C(=O)NCCc3ccc(C)cc3)C2)cc2sccc21 (stereo not given) | ? | 16µM* | ? | ? | ? | ?
O=C(c1ccccc1)N1CCC(c2nc(-c3ccc(S(=O)(=O)NCC4CCCO4)cc3)no2)CC1 (stereo not given) | ? | 9.2µM* | -3% | 8.2µM* | ? | 7%
COC(=O)C(C)N1C(=O)S/C(=C/c2cc(C)n(C(C)C)c2C)C1=O (stereo not given) | 1% | 4.1µM* | -4% | ? | 27% | 19%
O=C(Nc1ccccc1-c1nnc(SCc2ccccc2)o1)c1ccccc1 | -4% | 15µM* | 4% | i | ? | 0%
O=C(Nc1nccs1)[C@@H]1CC=C[C@@H]2CCN(C3CC3)C(=O)[C@@H]21 | nt | i | nt | i | nt | nt
CC1=C(C(=O)Nc2cccnc2)C(c2ccccc2)n2nc(SCc3ccccc3F)nc2N1 (stereo not given) | nt | ? | nt | i | nt | nt
O=C(Nc1nnc(-c2ccco2)o1)c1ccc([N+](=O)[O-])s1 | ? | ? | ? | ? | 21µM* | ?
SMILES | HT1080-NT tox | KB-V1 MDR tox | HT1080 IDH1KD tx | KB-3-1 tox | MCF10A rerep | SW480 rerep
CC1CCCN(C(=S)SCC(=O)c2cc(Br)cc(Br)c2O)C1 (stereo not given) | -16% | i | -27% | i | ? | 24%
Cc1ccccc1-c1nc(CS(=O)(=O)CC(=O)NCC(C)c2ccccc2)c(C)o1 (stereo not given) | nt | ? | nt | i | nt | nt
Cc1onc(-c2c(F)cccc2Cl)c1C(=O)NC1C(=O)N2C1SC(C)(C)C2C(=O)O (stereo not given) | nt | nt | nt | nt | 4% | -5%
COc1ccc([C@@H]2CC=C(C(=O)O)[C@H](c3cccc(Cl)c3)N2S(=O)(=O)c2ccccc2C)cc1 | -3% | i | -1% | i | -2% | -8%
Cc1ccc(NC(=O)c2cc(-c3cccs3)nc3ccccc23)nc1 | ? | ? | 21µM* | ? | 22% | 20%
O=C(N/N=C/c1ccccn1)c1cc(-c2ccccc2)nc2ccccc12 | 0% | i | -19% | i | ? | ?
CCc1nc(NCCc2ccccn2)c2nnn(Cc3ccccc3F)c2n1 | 0% | i | -5% | i | ? | -11%
Cc1cc(C)c2c(C)nn(-c3ccccc3)c2n1 | -1% | i | 8% | i | 4% | -2%
Cc1csc(NC(=O)CSc2nnc(-c3ccoc3C)o2)n1 | 0% | i | 1% | i | 8% | 7%
c1ccc2cc(CNCc3cccc4ccccc34)ccc2c1 | ? | i | 23µM* | i | ? | -12%
C#CC[N+]1(CC#Cc2ccccc2)CCCCC1 | 4% | i | 1% | i | -31% | -33%
Cc1ccc(Sc2c([N+](=O)[O-])c(=O)n(C)c3ccccc23)cc1 | 4% | i | 7% | ? | 5.8µM* | 4%
Cc1ccc(C(=O)NCC(=O)NCC(c2cccs2)N(C)C)cc1C (stereo not given) | -6% | 15µM* | -10% | i | 2% | -3%
Cc1cc(-c2nn3c(-c4ccccc4)nnc3s2)c2ccccc2n1 | -2% | 1µM* | -17% | ? | -2% | 8%
COc1ccc(Cn2ccc3nc(C)c(C(=O)Nc4ccc(OC)cc4OC)cc3c2=O)cc1 | nt | i | nt | i | nt | nt
COCCN(CC(=O)Nc1cccc(C)c1C)C(=O)C1CCN(S(=O)(=O)c2ccccc2)CC1 | -6% | 9.2µM* | -12% | i | 1% | -3%
